# Results filed as inconclusive are left out. Entries that show only a call come without a potency. Activity calls are given as the source filed them. Calls come from the whole dose curve; as a rule, active = well fitted cell-killing curve with a large enough effect; inconclusive = small, poorly fitted or top-dose-only effect; inactive = flat fitted curve, though single readings scatter. Where a SMILES comes first, the peptide text is derived from it. [ ]: non-standard residue; d: D form. pGlu = O=C1CC[C@@H](C(=O)O)N1; Thz = O=C(O)[C@@H]1CSCN1
# Test: qHTS assay to identify small molecule inhibitors of chordoma cells - UCH-2 (AID 1259356)
# Conditions: UCH-2 chordoma viability, CellTiter-Glo ATP luminescence, 48 h; series mostly up to 46.1 µM
# Potency is the fitted concentration of half-maximal effect.
row,Structure (SMILES),Potency
1,C[C@H](O)[C@H](O)[C@H]1CNc2nc(N)[nH]c(=O)c2N1,inactive
2,COc1cccc2c1C(=O)c1c(O)c3c(c(O)c1C2=O)C[C@@](O)(C(=O)CO)C[C@@H]3O[C@H]1C[C@H](N)[C@H](O[C@@H]2CCCCO2)[C@H](C)O1,18.3 µM (active)
3,COc1cc(CNC(=O)CCCC/C=C/C(C)C)ccc1O,inactive
4,O=C1CC[C@@H](C(=O)N2CSC[C@H]2C(=O)O)N1 ([pGlu]-[Thz]-OH),inactive
5,CC(=O)O[C@H]1C[C@@]2(C)[C@@H](C[C@@H](O)[C@H]3[C@@]4(C)CC[C@@H](O)[C@@H](C)[C@@H]4CC[C@@]32C)/C1=C(\CCC=C(C)C)C(=O)O,inactive
6,COc1cc(/C=C/C(=O)CC(=O)/C=C/c2ccc(O)c(OC)c2)ccc1O,inactive
7,c1ccc2sc(SSc3nc4ccccc4s3)nc2c1,inactive
8,O=C(O)Cc1ccc(-c2ccccc2)cc1,inactive
9,CN1[C@@H]2CC[C@H]1CC(OC(=O)C(CO)c1ccccc1)C2 (stereo not given in full),inactive
10,CC(=O)[C@]1(O)Cc2c(O)c3c(c(O)c2[C@@H](O[C@H]2C[C@H](N)[C@H](O)[C@H](C)O2)C1)C(=O)c1c(O)cccc1C3=O,20.6 µM (active)
11,Cc1onc(-c2c(F)cccc2Cl)c1C(=O)N[C@@H]1C(=O)N2[C@@H]1SC(C)(C)[C@@H]2C(=O)O,inactive
12,COc1cc2c3cc1Oc1cc(ccc1O)C[C@@H]1c4c(cc(OC)c(O)c4Oc4ccc(cc4)C[C@@H]3N(C)CC2)CC[N+]1(C)C,inactive
13,Nc1cc(-c2ccncc2)c[nH]c1=O,inactive
14,O=C(O)[C@H](CC(=O)N1C[C@H]2CCCC[C@H]2C1)Cc1ccccc1,inactive
15,CC1(C)[C@@H](O[C@H]2O[C@H](C(=O)O)[C@@H](O)[C@H](O)[C@H]2O[C@@H]2O[C@H](C(=O)O)[C@@H](O)[C@H](O)[C@H]2O)CC[C@]2(C)[C@H]3C(=O)C=C4[C@@H]5C[C@@](C)(C(=O)O)CC[C@]5(C)CC[C@@]4(C)[C@]3(C)CC[C@@H]12,inactive
